Where “and” joins values, the source holds several entries; their conditions need not be identical. Equal values may be shown once. Records with an inconclusive call do not appear. Calls of active or inactive are those of the source. The call rests on the fitted dose curve; in most records, active means well fitted curve in the direction sought with a large enough effect; inconclusive means small, poorly fitted or top-dose-only effect, or another doubt; inactive means no such curve, though single readings can be large; an effect the other way counts as inactive or inconclusive.
Assays:
[1] = target: Beta-2 adrenergic receptor (Homo sapiens) (UniProt P07550); test: qHTS validation assay of beta-arrestin-biased ligands of beta2-adrenergic receptor (AID 485366); settings: cell-based beta-arrestin recruitment to ADRB2, qHTS; series mostly up to 46.1 µM
Sequence of Beta-2 adrenergic receptor (Homo sapiens) (P07550 whole entry, looked up): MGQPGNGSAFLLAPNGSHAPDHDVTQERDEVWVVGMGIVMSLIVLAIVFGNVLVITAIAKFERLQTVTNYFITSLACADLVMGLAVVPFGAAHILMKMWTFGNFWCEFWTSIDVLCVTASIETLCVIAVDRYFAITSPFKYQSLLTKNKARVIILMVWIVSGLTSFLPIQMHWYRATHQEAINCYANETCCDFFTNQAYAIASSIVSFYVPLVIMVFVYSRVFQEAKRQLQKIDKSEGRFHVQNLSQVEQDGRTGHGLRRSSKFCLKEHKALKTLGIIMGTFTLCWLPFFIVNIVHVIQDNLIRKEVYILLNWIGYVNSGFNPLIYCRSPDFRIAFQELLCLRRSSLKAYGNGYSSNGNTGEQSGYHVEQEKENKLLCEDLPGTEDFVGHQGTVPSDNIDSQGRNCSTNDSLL
Outline: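 Values derive from curve-fitted %Activity of a luminescent beta-arrestin recruitment reporter; compounds tested up to 46 microM on Tango cells for 18 hr at 37 degrees C, 5% CO2.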

[2] = target: Thioredoxin reductase 1, cytoplasmic (Rattus norvegicus) (UniProt O89049); test: qHTS Assay for Substrates of Mammalian Selenoprotein Thioredoxin Reductase 1 (TrxR1) (AID 488772); settings: purified TrxR1, NADPH consumption substrate assay; series mostly up to 57.1 µM;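 further: NADPH fluorescence in the first read after selenite addition and not the 8 min delta; a drop in NADPH fluorescence below the no-compound background marks a TrxR1 substrate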
Sequence of Thioredoxin reductase 1, cytoplasmic (Rattus norvegicus) (O89049 whole entry, looked up): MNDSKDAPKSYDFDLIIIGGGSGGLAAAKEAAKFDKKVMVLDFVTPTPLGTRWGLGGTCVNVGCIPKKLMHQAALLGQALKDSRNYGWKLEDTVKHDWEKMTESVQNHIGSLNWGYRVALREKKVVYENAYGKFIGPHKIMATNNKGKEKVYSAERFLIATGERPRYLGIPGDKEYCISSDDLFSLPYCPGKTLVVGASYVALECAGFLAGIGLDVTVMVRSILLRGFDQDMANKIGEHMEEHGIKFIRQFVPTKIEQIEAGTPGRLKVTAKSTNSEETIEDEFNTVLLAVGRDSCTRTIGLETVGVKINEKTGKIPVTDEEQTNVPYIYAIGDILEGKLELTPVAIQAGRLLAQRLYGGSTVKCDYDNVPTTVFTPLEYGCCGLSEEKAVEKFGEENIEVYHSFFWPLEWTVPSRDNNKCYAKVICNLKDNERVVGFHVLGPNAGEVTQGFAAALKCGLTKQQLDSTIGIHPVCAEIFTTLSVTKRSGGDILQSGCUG
Outline: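 Quantitative HTS in Tris-HCl buffer at pH 7.5 with EDTA and Tween-20, using rat TrxR1, 400 uM NADPH and 400 uM selenite (final). A fall in initial NADPH fluorescence relative to background marked substrate behaviour.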

[3] = target: Thioredoxin reductase 1, cytoplasmic (Rattus norvegicus) (UniProt O89049); test: qHTS Assay for Inhibitors of Mammalian Selenoprotein Thioredoxin Reductase 1 (TrxR1) (AID 488773); settings: purified TrxR1 enzyme activity; Potency: inhibition; series mostly up to 57.1 µM; further: nearly all actives have a fitted effect of over 40% in size; further: potency means the concentration at half of the fitted maximal effect
Outline: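 Steps: enzyme (90 nM) plus NADPH (400 uM final), 5 min at ~22 deg C; compound added, 15 min; selenite (400 uM final) added; fluorescence followed for 8 min. Concentration-response curves derived from the normalized delta values.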

[4] = target: Flap endonuclease 1 (Homo sapiens) (UniProt P39748); test: qHTS Validation Assay for the Inhibitors of Human Flap endonuclease 1 (FEN1) (AID 488816); settings: FEN1 nuclease activity, fluorogenic DNA substrate; series mostly up to 57.1 µM; further: potency means the concentration at half of the fitted maximal effect
Sequence of Flap endonuclease 1 (Homo sapiens) (P39748 whole entry, looked up): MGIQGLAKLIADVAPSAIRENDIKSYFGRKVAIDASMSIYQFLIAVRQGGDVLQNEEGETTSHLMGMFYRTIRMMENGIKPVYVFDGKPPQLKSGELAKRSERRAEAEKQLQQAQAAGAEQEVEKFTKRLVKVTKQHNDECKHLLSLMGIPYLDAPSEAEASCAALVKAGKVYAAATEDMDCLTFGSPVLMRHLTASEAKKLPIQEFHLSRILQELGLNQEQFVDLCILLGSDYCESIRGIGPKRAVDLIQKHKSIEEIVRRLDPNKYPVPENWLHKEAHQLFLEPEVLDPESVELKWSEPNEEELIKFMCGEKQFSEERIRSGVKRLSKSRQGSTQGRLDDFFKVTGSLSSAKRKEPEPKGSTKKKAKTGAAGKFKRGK
Outline: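 FEN1, dispensed as a 10 nM reagent, was preincubated with pin-transferred compounds for 15 min at room temperature before substrate was added (50 nM final). Plates were read at 0 and 15 min, and a four-parameter Hill equation was fitted to the concentration-response data.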

[5] = target: Chromobox protein homolog 1 (Homo sapiens) (UniProt P83916); test: qHTS Validation Assay for Inhibitors of HP1-beta Chromodomain Interactions with Methylated Histone Tails (AID 488953); settings: HP1-beta chromodomain / methylated histone peptide binding assay; series mostly up to 114 µM; further: nearly all actives have a fitted effect of over 50% in size; further: potency means the concentration at half of the fitted maximal effect
Sequence of Chromobox protein homolog 1 (Homo sapiens) (P83916 whole entry, looked up): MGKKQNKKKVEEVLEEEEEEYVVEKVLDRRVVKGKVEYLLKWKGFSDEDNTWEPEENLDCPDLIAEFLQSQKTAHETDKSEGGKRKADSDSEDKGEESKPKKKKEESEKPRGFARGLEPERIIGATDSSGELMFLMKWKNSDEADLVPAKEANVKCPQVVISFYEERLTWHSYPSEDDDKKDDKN
Outline: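 50 nM HP1-beta + 50 nM biotin-H3(1-18)K9me3, PBS pH 7.4, 0.01% Tween-20, 30 min RT; compound added, 30 min RT; AlphaScreen beads 10 ug/mL final, 30 min dark; luminescence read.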

[6] = target: Methanococcus maripaludis chaperonin (MmCpn) (UniProt Q6LX38); test: High-Throughput Screening for Modulators of Cytosolic Chaperonin Activity: MmCpn Primary Screen (AID 488978); settings: Purified MmCpn ATPase activity, ADP HTRF detection, 10 min; series mostly up to 76.9 µM
Sequence of Methanococcus maripaludis chaperonin (MmCpn) (Q6LX38 1-543): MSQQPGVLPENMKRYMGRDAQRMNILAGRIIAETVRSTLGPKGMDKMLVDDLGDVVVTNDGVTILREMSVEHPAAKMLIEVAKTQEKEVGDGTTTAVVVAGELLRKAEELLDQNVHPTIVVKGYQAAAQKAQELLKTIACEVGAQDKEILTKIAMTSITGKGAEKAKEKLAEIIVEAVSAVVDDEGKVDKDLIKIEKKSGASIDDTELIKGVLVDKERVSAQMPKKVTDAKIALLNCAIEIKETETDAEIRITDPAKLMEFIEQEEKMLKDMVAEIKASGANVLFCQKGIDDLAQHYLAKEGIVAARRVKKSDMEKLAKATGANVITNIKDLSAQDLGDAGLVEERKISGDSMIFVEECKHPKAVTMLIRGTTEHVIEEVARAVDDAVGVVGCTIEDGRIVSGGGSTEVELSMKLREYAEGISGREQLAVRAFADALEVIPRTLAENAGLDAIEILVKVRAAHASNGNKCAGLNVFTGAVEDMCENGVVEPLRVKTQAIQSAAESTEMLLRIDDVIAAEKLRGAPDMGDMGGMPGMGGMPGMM
Outline: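 HTRF readout (320 nm excitation, 590/665 nm emission) of ADP generated by 50 nM MmCpn hydrolysing 30 uM ATP during 10 min at 37C; compound preincubated 5 min RT.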

[7] = target: M-phase phosphoprotein 8 (Homo sapiens) (UniProt Q99549); test: qHTS Validation Assay for Inhibitors for MPP8 Chromodomain Interactions with Methylated Histone Tails (AID 488949); settings: AlphaScreen MPP8 binding to H3K9me3 peptide; series mostly up to 57.1 µM; further: nearly all actives have a fitted effect of over 55% in size; further: potency means the concentration at half of the fitted maximal effect
Sequence of M-phase phosphoprotein 8 (Homo sapiens) (Q99549 whole entry, looked up): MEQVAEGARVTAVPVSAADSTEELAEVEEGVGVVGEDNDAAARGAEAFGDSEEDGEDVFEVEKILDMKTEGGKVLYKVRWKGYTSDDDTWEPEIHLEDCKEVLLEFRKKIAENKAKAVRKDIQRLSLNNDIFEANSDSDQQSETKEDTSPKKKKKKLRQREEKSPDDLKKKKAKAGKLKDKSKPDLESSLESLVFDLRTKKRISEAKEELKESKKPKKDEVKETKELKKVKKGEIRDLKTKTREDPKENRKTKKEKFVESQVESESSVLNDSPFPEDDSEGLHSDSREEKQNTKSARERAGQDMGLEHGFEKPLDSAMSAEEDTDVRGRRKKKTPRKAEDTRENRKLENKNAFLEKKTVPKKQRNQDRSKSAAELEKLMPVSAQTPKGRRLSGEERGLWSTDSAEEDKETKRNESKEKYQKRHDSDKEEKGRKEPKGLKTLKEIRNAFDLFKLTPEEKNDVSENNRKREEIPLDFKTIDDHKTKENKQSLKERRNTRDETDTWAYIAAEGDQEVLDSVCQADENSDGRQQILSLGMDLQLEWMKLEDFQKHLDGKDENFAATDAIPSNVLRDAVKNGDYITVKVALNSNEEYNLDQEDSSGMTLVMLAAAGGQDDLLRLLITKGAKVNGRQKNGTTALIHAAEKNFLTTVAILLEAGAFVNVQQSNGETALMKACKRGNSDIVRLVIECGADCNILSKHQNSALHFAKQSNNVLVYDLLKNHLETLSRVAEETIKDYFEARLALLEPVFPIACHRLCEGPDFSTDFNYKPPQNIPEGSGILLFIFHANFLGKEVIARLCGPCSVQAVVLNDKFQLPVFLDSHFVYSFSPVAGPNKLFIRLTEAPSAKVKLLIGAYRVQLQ
Outline: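 Chemiluminescent proximity assay: histidine-tag capture via nickel acceptor beads, biotin peptide via streptavidin donor beads. Protein and peptide each at 50 nM, pH 7.4, with 30 min incubations at room temperature for complex formation, compound exposure and bead binding.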

[8] = target: ATP-dependent 6-phosphofructokinase (Trypanosoma brucei brucei) (UniProt O15648); test: qHTS Validation Assay to Find Inhibitors of T. brucei phosphofructokinase (AID 485368); settings: T. brucei PFK enzyme assay, qHTS 7-point titration; series mostly up to 57.5 µM
Sequence of ATP-dependent 6-phosphofructokinase (Trypanosoma brucei brucei) (O15648 whole entry, looked up): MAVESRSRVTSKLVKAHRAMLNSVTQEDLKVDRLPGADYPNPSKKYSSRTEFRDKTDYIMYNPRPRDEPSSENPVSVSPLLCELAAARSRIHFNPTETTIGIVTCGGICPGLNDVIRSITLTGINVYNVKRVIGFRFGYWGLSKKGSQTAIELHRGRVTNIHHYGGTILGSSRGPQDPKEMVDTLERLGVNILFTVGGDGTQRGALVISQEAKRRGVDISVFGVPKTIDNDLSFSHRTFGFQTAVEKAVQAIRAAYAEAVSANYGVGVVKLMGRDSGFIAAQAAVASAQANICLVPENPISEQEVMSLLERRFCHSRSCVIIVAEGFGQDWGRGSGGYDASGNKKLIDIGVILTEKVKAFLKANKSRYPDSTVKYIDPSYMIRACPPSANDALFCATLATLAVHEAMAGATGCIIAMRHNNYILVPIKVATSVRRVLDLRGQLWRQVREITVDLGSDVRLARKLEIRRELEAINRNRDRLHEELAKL
Outline: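 Enzyme reaction in triethanolamine buffer pH 8.0 with 5 mM MgCl2, 0.01% Tween20 and 0.1% BSA; PFK 1.25 nM, F6P 0.5 mM, ATP 0.1 mM, 45 min RT. ADP quantified by ADP-Glo.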

[9] = Quantitative high throughput screen for delayed death inhibitors of the malarial parasite plastid, 96 hour incubation (AID 488745); settings: Plasmodium falciparum growth; series mostly up to 28.7 µM;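 further: luciferase-expressing P. falciparum in erythrocytes at 2% hematocrit and 0.1% parasitemia; nearly all actives have a fitted effect of over 70% in size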
Outline: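 Infected erythrocytes were added to compound in Albumax-supplemented RPMI 1640 at 0.1% parasitemia and 2% hematocrit (final), incubated 96 h at 37 C under 5% CO2, then luciferase reagent was added and luminescence measured.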

[10] = Quantitative high throughput screen for delayed death inhibitors of the malarial parasite plastid, 48 hour incubation (AID 488752); settings: Plasmodium falciparum growth; series mostly up to 28.7 µM; further: nearly all actives have a fitted effect of over 65% in size
Outline: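 Readout is firefly luciferase luminescence from a reporter integrated into the parasite genome, with lower signal taken as inhibited growth. Infected red cells (0.1% parasitemia, 2% hematocrit final) are cultured with compound for one 48 h cycle at 37 C.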

Measured: Potency

CCCCCCC(=O)OC1CC(C)(C)NC(C)(C)C1
inactive: [1] | [2] | [3] | [4] | [5] | [6]

Oc1ccc(/C=C/c2ccc(/C=C/c3ccc(O)cc3)c(Br)c2)cc1
inactive: [1] | [2] | [4] | [7] | [6]

CC(C)NC[C@H](O)COc1ccc(CC(N)=O)cc1
not listed: [1] | [4] | [7]
inactive: all other assays above

C=C1C[C@@]23CC[C@H]4[C@@](C)(CCC[C@@]4(C)C(=O)OC4OC(CO)C(O)C(O)C4O)[C@@H]2CC[C@]1(OC1OC(CO)C(O)C(O)C1OC1OC(CO)C(O)C(O)C1O)C3 (stereo not given in full)
active: [5] 0.006 µM
not listed: [8] | [9] | [10]
inactive: all other assays above

CN1CCc2cc(Cl)c(O)cc2[C@@H](c2ccccc2)C1
not listed: [1] | [9] | [10]
inactive: all other assays above

CCc1ccc2c(-c3cccc(Cl)c3)nc(=O)n(CC)c2n1
inactive: [1] | [2] | [4] | [7] | [5] | [6]

COc1ccc(CCn2nnnc2C2(c3ccc(C)cc3)CC2)cc1
not listed: [8] | [9] | [10]
inactive: all other assays above

N#Cc1cc([N+](=O)[O-])c2sc(C(N)=O)[n+]([O-])c2c1
inactive: [1] | [2] | [3] | [4] | [7] | [6]

NCCNS(=O)(=O)c1cccc2c(Cl)cccc12
not listed: [8] | [9] | [10]
inactive: all other assays above

CCCCCCCCCC(=O)NC(CN1CCOCC1)[C@H](O)c1ccccc1 (stereo not given in full)
inactive: [1] | [2] | [4] | [7] | [5] | [6]

N[C@H](C(=O)O)[C@H](Cc1ccccc1)C(=O)O
not listed: [8] | [9] | [10]
inactive: all other assays above

COc1cc(/C=C(\C#N)C(=O)Nc2nnc(C(F)(F)F)s2)ccc1OCc1ccc(C(F)(F)F)cc1C(F)(F)F
active: [5] 89.1 µM
not listed: [8] | [9] | [10]
inactive: all other assays above

O=C1Cc2c([nH]c3ccc(Br)cc23)-c2ccccc2N1
inactive: [1] | [2] | [4] | [7] | [6]

C[C@H](NC(=O)/C(C#N)=C/c1ccc(O)c(O)c1)c1ccccc1
inactive: [1] | [2] | [4] | [6]
active: [5] 31.6 µM

O=C(O)/C(=C/c1c(C(=O)O)[nH]c2cc(Cl)cc(Cl)c12)c1ccccc1
inactive: [1] | [2] | [3] | [4] | [7] | [6]

CCN1C(=O)C=CC1=O
inactive: [1] | [2] | [3] | [4] | [7] | [6]

Cn1cc(C(F)(F)F)nc1-c1ccc(OCC(O)CNCCOc2ccc(O)c(C(N)=O)c2)cc1 (stereo not given)
inactive: [2] | [3] | [4] | [7] | [5] | [6]

N#CC(=C(\N)Sc1ccccc1N)/C(C#N)=C(/N)Sc1ccccc1N
inactive: [1] | [3] | [4] | [7] | [6]

CC(C)(C)NCC(O)COc1cccc2[nH]c(=O)[nH]c12 (stereo not given)
not listed: [1]
inactive: all other assays above

C=CCNc1ncnc2ccc(Br)cc12
not listed: [8] | [9] | [10]
inactive: all other assays above

Nc1nc2c(cnn2CCc2ccccc2)c2nc(-c3ccco3)nn12
inactive: [1] | [2] | [4] | [7] | [5]

CC(C)NCC(O)COc1ccc(CC(N)=O)cc1 (stereo not given)
inactive: [9] | [10] | [2] | [3] | [5] | [6]

CNCCc1cnc(CCC(c2ccccc2)c2ccccc2)[nH]1
inactive: [1] | [2] | [4] | [7] | [6]

C[C@H]1CC2C3CCC4=CC(=O)C=C[C@]4(C)[C@@]3(Cl)[C@@H](O)C[C@]2(C)[C@@]1(O)C(=O)CO (stereo not given in full)
inactive: [1] | [2] | [3] | [4] | [7] | [6]

NC(=Nc1ccccc1)NC(=O)c1nc(Cl)c(N)nc1N
inactive: [1] | [3] | [4] | [7] | [5] | [6]

CC[n+]1c(/C=C/C=C2/N(C)c3ccccc3C2(C)C)sc2ccccc21
inactive: [1] | [6]
active: [4] 26.7 µM | [7] 15 µM | [5] 25.1 µM

S=C(S)N1CCCC1
inactive: [1] | [2] | [3] | [4] | [6]

C[C@](Cc1ccc(O)c(O)c1)(NN)C(=O)O
active: [3] 8.44 µM
inactive: [1] | [2] | [7] | [5] | [6]

CSc1nc(N)c2ncn([C@@H]3O[C@H](COP(=O)(O)OP(=O)(O)O)C(O)[C@H]3O)c2n1 (stereo not given in full)
not listed: [8] | [9] | [10]
inactive: all other assays above

C[C@]12C=CC(=O)C=C1CC[C@@H]1C2=CC[C@]2(C)[C@@H](C(=O)CN3CCN(c4cc(N5CCCC5)nc(N5CCCC5)n4)CC3)CC[C@@H]12
inactive: [1] | [4] | [6]

O=c1[nH]c(=S)[nH]c(-c2ccccc2)c1Cc1c(O)ccc2ccccc12
active: [5] 44.7 µM
inactive: [1] | [3] | [4] | [7] | [6]

N#C/C(=C\c1ccc(O)c(O)c1)C(=O)NCCCNC(=O)/C(C#N)=C/c1ccc(O)c(O)c1
inactive: [1] | [6]

O=C1Nc2ccc(I)cc2/C1=C/c1cc(Br)c(O)c(Br)c1
inactive: [1] | [2] | [6]
active: [7] 14.1 µM and 9.47 µM | [5] 11.2 µM

COC(=O)C1=C(C)NC(C)=C([N+](=O)[O-])C1c1ccccc1C(F)(F)F (stereo not given)
inactive: [1] | [2] | [3] | [4] | [7] | [6]

From PubChem BioAssay (NCATS)
